Screens as filed in PubChem BioAssay.
KB-3-1 tox = KB-3-1 parental cell cytotoxicity; Potency, µM (doses to about 46.1 µM), most hits filed as cytotoxic; KB-3-1 viability, CellTiter-Glo ATP luminescence, 72 h; 400,000 tested, 1.4% active; AID 1347075; also: potency is read from the fitted curve at half-maximal effect; % is scaled to controls: 0 for no effect and ±100 for the full control effect; nearly all actives have a fitted effect of over 60% in size
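Parental KB-3-1 viability, qHTS format: 72 h compound exposure, 37 °C; CellTiter-Glo; media-only wells and DMSO plates as controls; concentration-effect fits on corrected data.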
MCF10A rerep = inducers of DNA re-replication in MCF 10A breast cells | MCF 10A DNA re-replication, Hoechst nuclear intensity, 48 h | Potency, µM (top dose mostly 46.1 µM), for the others: at the highest dose activity, positive = re-replication, actives largely listed as activators | 350,000 tested, 2.9% active | AID 624296; also: potency is read from the fitted curve at half-maximal effect; % of control where 0% means no effect; nearly all actives have a fitted effect of over 50% in size
KB-V1 MDR tox = kills drug-selected multidrug resistant KB-V1 cells; KB-V1 MDR cells viability, CellTiter-Glo, 72 h; Potency, µM (doses to about 46.1 µM), actives largely listed as cytotoxic; 400,000 tested, 3.4% active; AID 1347076; also: potency is read from the fitted curve at half-maximal effect; % is scaled to controls: 0 for no effect and ±100 for the full control effect; nearly all actives have a fitted effect of over 60% in size
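Drug-selected KB-V1 cells, grown in DMEM lacking phenol red with 10% FBS, receive compound titrations; after three days at 37 degrees C, surviving cell ATP is quantified by CellTiter-Glo luminescence and responses normalized and curve-fitted.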
KCNH2 3.1 block = blocks the human KCNH2 3.1 channel isoform. AID 720553. 340,000 tested, 0.95% active. activity change, % (tested at about 1.8 µM). U2OS KCNH2 3.1, thallium flux FluxOr; stronger effect = lower value;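 active = maximum activity change below -70%; inconclusive = maximum activity change from -70% to -50%; inactive = maximum activity change above -50%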;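 also: thallium influx rate constant from kinetic fluorescence after stimulation buffer; % is scaled to controls: 0 for no effect and ±100 for the full control effect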
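Virally transduced U2OS (3.1 isoform, 4 h infection in dark at RT) → overnight 37 C → FluxOr + Red40 in HBSS/HEPES, 45 min → stimulation buffer, 2 min kinetic read → rate constant vs DMSO controls.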
KCNH2 WT inh = blocks the wildtype human KCNH2 potassium channel; Q12809; U2OS, BacMam KCNH2, thallium flux FluxOr; stronger effect = lower value; AID 720551; activity change, % at 1.84 µM; 340,000 tested, 0.37% active;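 active = maximum activity change below -70%; inconclusive = maximum activity change between -70% and -50%; inactive = maximum activity change above -50%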; also: % is scaled to controls: 0 for no effect and ±100 for the full control effect
Target sequence (Q12809 whole entry, looked up): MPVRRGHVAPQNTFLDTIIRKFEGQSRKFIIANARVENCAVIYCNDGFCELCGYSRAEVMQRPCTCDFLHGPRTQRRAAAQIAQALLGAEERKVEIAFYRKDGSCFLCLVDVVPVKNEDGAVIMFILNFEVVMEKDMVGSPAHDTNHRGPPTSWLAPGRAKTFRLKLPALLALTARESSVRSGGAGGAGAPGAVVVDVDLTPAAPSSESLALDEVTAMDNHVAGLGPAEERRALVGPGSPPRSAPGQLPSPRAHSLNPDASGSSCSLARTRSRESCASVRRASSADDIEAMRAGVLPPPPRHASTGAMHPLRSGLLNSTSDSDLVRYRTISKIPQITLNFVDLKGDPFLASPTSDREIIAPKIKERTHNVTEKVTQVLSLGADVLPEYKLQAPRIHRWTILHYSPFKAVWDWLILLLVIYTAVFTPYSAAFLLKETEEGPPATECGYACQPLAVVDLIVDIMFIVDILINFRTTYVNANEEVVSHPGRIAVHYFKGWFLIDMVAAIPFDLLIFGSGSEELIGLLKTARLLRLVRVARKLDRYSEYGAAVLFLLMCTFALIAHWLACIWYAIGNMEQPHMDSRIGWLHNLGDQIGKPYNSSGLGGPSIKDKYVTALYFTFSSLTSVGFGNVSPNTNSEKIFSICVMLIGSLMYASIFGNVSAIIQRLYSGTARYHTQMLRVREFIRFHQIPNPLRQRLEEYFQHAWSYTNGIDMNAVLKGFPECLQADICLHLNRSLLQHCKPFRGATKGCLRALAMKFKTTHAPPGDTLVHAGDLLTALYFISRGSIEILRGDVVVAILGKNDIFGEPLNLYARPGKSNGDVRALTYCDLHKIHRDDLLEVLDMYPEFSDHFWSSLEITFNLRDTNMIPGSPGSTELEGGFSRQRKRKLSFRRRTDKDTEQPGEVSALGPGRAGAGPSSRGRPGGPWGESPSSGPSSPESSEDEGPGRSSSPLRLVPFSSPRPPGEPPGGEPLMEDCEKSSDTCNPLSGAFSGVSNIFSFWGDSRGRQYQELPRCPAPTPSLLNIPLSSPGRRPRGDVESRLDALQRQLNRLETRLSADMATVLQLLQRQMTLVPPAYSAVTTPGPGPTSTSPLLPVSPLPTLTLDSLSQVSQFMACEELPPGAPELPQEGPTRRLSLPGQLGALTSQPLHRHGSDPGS
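U2OS cells were transduced with wild-type KCNH2 virus (2.03 x 10^8 / mL) for 4 h at room temperature, then cultured overnight at 37 C. Thallium flux was read with FluxOr dye. Rate constants were normalized to DMSO controls.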
SW480 rerep = DNA re-replication induction in SW480 cells. 340,000 tested, 1.8% active. SW480 DNA re-replication, Hoechst DNA content imaging, 48 h. Potency, µM (series often up to 46.1 µM), without a hit: top-dose re-replication activation, hits mostly activators; also: potency is read from the fitted curve at half-maximal effect; % of control where 0% means no effect; nearly all actives have a fitted effect of over 55% in size
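Treated cells incubate 48 hr (37 C, 5% CO2), are stained 40 min with Hoechst, and nuclear fluorescence is enumerated; a rise in nuclei with high DNA signal marks re-replication.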
The depositor's hits bear a star; i = inactive; ? = inconclusive; · = not tested or not shown; [ ] = another dose, or the depositor's remark. Most compounds without a hit are left out; they make up all but 7.6% or so of the library. Unless noted, calls follow the shape of the dose curve; as a rule, active = well fitted curve in the direction sought with a large enough effect; inconclusive = small, poorly fitted or top-dose-only effect, or another doubt; inactive = no such curve, though single readings can be large; an effect the other way counts as inactive or inconclusive.

SMILES | KB-3-1 tox | MCF10A rerep | KB-V1 MDR tox | KCNH2 3.1 block | KCNH2 WT inh | SW480 rerep
CN1CCCC(OC(=O)c2ccc(C(C)(C)C)cc2)C1 (centres undefined) | i | ? | i | -1.0 | 1.2 | 0.6%
Cc1ccccc1-c1noc(CSc2nnc(Cc3ccccc3)n2-c2ccc(F)cc2)n1 | i | · | ? | · | · | ·
CSc1ccc(S(=O)(=O)NCC(=O)OCCOc2ccccc2)cc1[N+](=O)[O-] | i | ? | i | -31.1 | 3.3 | 4.1%
O=C1/C(=C/c2ccc(O)cc2)COc2ccccc21 | i | ? | i | -2.3 | -3.9 | 18.4µM*
O=C(O)CN1CCNCCN(CC(=O)O)CCNCC1 | ? | -9.2% | ? | 12.1 | 10.4 | 2.91µM*
CC(=O)Nc1cccc(-c2ccnc3c2CC(C)(C(=O)NCCN(C)C)O3)c1 (centres undefined) | i | · | i | · | · | ·
CCCc1cc(=O)n2[nH]c(C)c(-c3ccccc3)c2n1 | ? | ? | ? | -1.8 | -17.4 | -3.8%
CC(=O)c1ccccc1NC(=O)CSCc1nc2sc(C)c(C)c2c(=O)[nH]1 | i | 3.1% | ? | 5.9 | -8.6 | -5.0%
Cc1nnc(Sc2nc3ccccc3o2)c2ccccc12 | ? | 12.6µM* | i | -18.0 | -8.9 | ?
CCOc1ccc(NC(=O)Cn2cc(C(=O)c3ccc(OC)cc3)c(=O)c3cc4c(cc32)OCO4)cc1 | i | · | ? | · | · | ·
O=C(NCc1cccnc1)Nc1ccccc1 | i | -3.7% | i | 7.1 | -5.1 | 0.6%
COc1cc2ccccc2cc1C(=O)N1CCCC(C(F)(F)F)C1 (centres undefined) | i | -4.5% | 14.6µM* | 3.0 | 40.3 | -5.8%
Cc1ccc(CNC(=O)C2CC(c3ccccc3C(F)(F)F)=NO2)cc1 (centres undefined) | i | ? | i | -158.3* | 0.8 | ?
Cc1ccc(-n2ncc(C(=O)NCc3ccco3)c2C2CCN(C(=O)OC(C)(C)C)CC2)c(C)c1 | i | · | i | · | · | ·
CN(C)/C=C/C(=O)c1cccc(C(F)(F)F)c1 | i | ? | i | 7.5 | -1.4 | 4.1%
COc1ccc(C)cc1NC(=O)c1ccc(CN2CCN(c3ccccc3)CC2)cc1 | ? | ? | 18.4µM* | -104.1* | -30.5 | 25.0%
O=C(N/N=C\C=C\c1ccco1)c1cc(-c2ccc3ccccc3c2)n[nH]1 | i | 7.31µM* | i | -23.5 | · | 17.1%
Cc1ccc(CN2CC34C=CC(O3)C(C(=O)NCc3ccco3)C4C2=O)cc1 (centres undefined) | i | -0.1% | 18.4µM* | -1.7 | 5.9 | -4.2%
Cc1sc(NC(=O)C2CCCCC2)c(C#N)c1-c1ccccc1 | i | 18.8% | i | -19.2 | -6.1 | -0.4%
O=C(Nc1cnn(C23CC4CC(CC(C4)C2)C3)c1)c1cc(-c2ccccc2)on1 | i | 1.1% | i | -74.7* | -11.1 | -2.1%
CCSc1nnc(C)c2ccccc12 | i | 3.5% | ? | 2.3 | -2.9 | 0.0%
CC1CCC(CC(=O)O)(C(=O)O)CC1 (centres undefined) | i | 0.3% | i | 8.7 | -1.2 | 1.4%
COc1cc(OC)c(NC(=O)CNC(=O)Cn2ccc3ccccc3c2=O)cc1Cl | i | -0.2% | i | -8.9 | -9.6 | -2.2%
O=c1[nH]cc(S(=O)(=O)NCc2ccccc2)c(=O)[nH]1 | i | 0.3% | i | 2.3 | 1.1 | 0.1%
COc1ccc(OC)c(C(=O)c2coc3ccc(O)cc23)c1 | ? | ? | 10.3µM* | 0.9 | -13.8 | ?
SMILES | KB-3-1 tox | MCF10A rerep | KB-V1 MDR tox | KCNH2 3.1 block | KCNH2 WT inh | SW480 rerep
Cc1ccc(C(c2nnnn2C(C)(C)C)N(Cc2ccco2)Cc2cccs2)cc1 (centres undefined) | 16.4µM* | 21.2% | ? | -16.5 | -0.4 | 18.7%
Cc1ccc(NC(=O)c2cc(=O)c3ccccc3o2)c(C)c1 | i | -5.9% | ? | -6.4 | 4.2 | -4.6%
C=CC(=O)N1C/C(=C/c2ccccc2)C(=O)/C(=C\c2ccccc2)C1 | 4.11µM* | 19.3% | ? | -18.3 | -4.3 | ?
COc1ccc(N2CCN(CCNC(=O)Nc3ccc(C)c(Cl)c3)CC2)cc1 | i | ? | i | -89.6* | · | ?
COC(=O)CCN1CCC(c2cc(-c3cccc(C(F)(F)F)c3)n[nH]2)CC1 | i | 5.1% | i | -35.8 | 10.3 | 3.6%
Oc1ccc(/C=N/Nc2ccc(C(F)(F)F)cn2)cc1 | ? | -0.7% | i | -14.1 | 1.5 | 9.2µM*
COc1cc2c(cc1OC)C1=C(C#N)CN(C3CCCCC3)CN1CC2 | i | 2.9% | 20.6µM* | 2.7 | 7.5 | 1.0%
CCS(=O)(=O)N1CCc2cc(C(=O)N3CCN(c4cccc(C(F)(F)F)c4)CC3)ccc21 | 16.4µM* | · | ? | · | · | ·
CSc1nnc(SCC#N)s1 | i | 0.5% | i | 5.7 | -0.3 | -12.2%
OCC(CO)(CO)N=Cc1c(O)ccc2ccccc12 | i | 8.2µM* | ? | -14.4 | -22.5 | -0.3%
Cc1cccc(-c2nc(Nc3ccc(N4CCOCC4)cc3)c3ccccc3n2)c1 | i | 20.6µM* | ? | -33.5 | 25.2 | -1.1%
COc1ccccc1C1CC(c2ccc(Br)cc2)=NN1C(=O)c1cccnc1 (centres undefined) | ? | ? | ? | -7.9 | 0.0 | ?
Cc1ccc(/C=N/n2c(COc3ccccc3)n[nH]c2=S)cc1 | i | -2.4% | ? | -9.8 | ? | -14.7%
Cc1ccc(-c2noc(CCC(=O)NCCCN3CCN(c4ccc(F)cc4)CC3)n2)cc1 | ? | 7.3% | 13µM* | -24.0 | 2.2 | ?
Cc1ccc(NC(=O)c2ccccc2[N+](=O)[O-])nc1 | ? | ? | i | 16.2 | 9.5 | ?
N#Cc1nc(N(c2ccccc2)c2ccccc2)nc(-n2cccc2)n1 | i | · | i | · | · | ·
CC(=O)NC(c1cccc(F)c1)c1nc(-c2cnn(C)c2)cs1 (centres undefined) | i | · | i | · | · | ·
Cc1ccc(OC(C)C(=O)Nc2ccc(Cl)cn2)c([N+](=O)[O-])n1 (centres undefined) | i | 4.2% | i | 2.0 | -4.5 | -5.3%
CC1=C(SCc2ccccc2)C(=O)c2ccccc2C1=O | ? | 3.66µM* | ? | -8.2 | 1.3 | 3.66µM*
CSCC(C)N1CCC(CO)(CCc2ccccc2)CC1 (centres undefined) | i | 3.9% | i | -7.2 | 20.1 | 1.8%
